Drawing on PubChem BioAssay (NCI), this text covers growth for 8 compounds.

The panel holds about 83,000 compounds, 20% with a hit somewhere; the sample as a whole holds those more often.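 How to read the values: 0–100, growth inhibition (40 = 60% inhibited); 0, no net growth; -100 to 0, cell death (-40 = 40% of starting cells died; -100 = all dead).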 Values without a mark were called inactive. Calls of active or inactive are those of the source. The calls were made as follows: active = growth percent below 10; inactive = the rest.

Some test systems named below: DU-145 prostate; K-562 leukemia; MALME-3M melanoma; MDA-MB-231 breast; RXF 393 renal; SF-268 CNS; SF-295 CNS; SF-539 CNS; UACC-257 melanoma; M14 melanoma; HCT-15 colon; HT29 colon; SNB-75 CNS; SNB-19 CNS; U251 CNS; PC-3 prostate; SK-MEL-5 melanoma; UACC-62 melanoma; LOX IMVI melanoma; SK-MEL-28 melanoma.
Common to all, as to experiment: NCI-60 one-dose screen, 48 h (100 = growth as untreated, 0 = no growth, -100 = all killed)
Settings in all cases: 10 µM unless noted

Regarding `COC(=O)c1ccc2c(c1)nc(-c1ccc(Cl)cc1)n2-c1cc(C(C)(C)C)[nH]n1`, the growth is 85.9% with DU-145 prostate; 34.3% in the test on K-562 leukemia; 14.8% in the test on MALME-3M melanoma; 92% in the test on MDA-MB-231 breast; 45.7% in the test on RXF 393 renal; 68.5% with SF-268 CNS. Besides, the growth in the test with SF-295 CNS was 43.3%; in the test on SF-539 CNS, 60.4%; in the test on UACC-257 melanoma, 62.3%; in the test on M14 melanoma it was 33.8%; in the test with HCT-15 colon, 69.5%; with HT29 colon, 23%. For the same compound, the growth with SNB-75 CNS is 47.3%; with SNB-19 CNS it was 78.3%; with U251 CNS it was 38.2%; in the test on PC-3 prostate it was 39%; in the test on SK-MEL-5 melanoma, 25.9%; with UACC-62 melanoma, 45.7%. In addition, the growth was 44.2% in the test with LOX IMVI melanoma and 58% with SK-MEL-28 melanoma.

For `CSc1nc(N)c2[nH]c(-c3cc4ccccc4[nH]c3=O)nc2n1`, the growth is 72.6% in the test with DU-145 prostate; 92.7% in the test on K-562 leukemia; 90.7% in the test with MALME-3M melanoma; 98.8% with MDA-MB-231 breast; 76.8% in the test on RXF 393 renal; 78.2% in the test with SF-268 CNS. Moreover, the growth was 99.2% with SF-295 CNS; 102% in the test with SF-539 CNS; 104% with UACC-257 melanoma; 77.4% in the test with M14 melanoma; 64.8% in the test on HCT-15 colon; 94.2% in the test on HT29 colon. In addition, the growth in the test with SNB-75 CNS is 113%; in the test with SNB-19 CNS, 109%; in the test with U251 CNS, 84.7%; with PC-3 prostate it was 78.7%; in the test with SK-MEL-5 melanoma, 100%; in the test on UACC-62 melanoma it was 83.4%. For the same compound, the growth with LOX IMVI melanoma is 69.9%; with SK-MEL-28 melanoma, 116%.

As to `Cc1c(C(=O)Nc2ccccc2F)sc2c(=O)[nH]cnc12`, the growth with DU-145 prostate was 112%; in the test on K-562 leukemia, 47.4%; in the test on MALME-3M melanoma, 88.3%; in the test with MDA-MB-231 breast, 86.2%; in the test with RXF 393 renal it was 107%; in the test with SF-268 CNS it was 106%. Further, the growth in the test on SF-295 CNS is 85.4%; with SF-539 CNS, 109%; in the test on UACC-257 melanoma it was 88.7%; in the test on M14 melanoma, 75.1%; with HCT-15 colon, 59%; in the test with HT29 colon, 63.8%. The growth in the test on SNB-75 CNS is 77.9%; with SNB-19 CNS it was 96%; with U251 CNS, 89.7%; in the test on PC-3 prostate it was 81.9%; in the test on SK-MEL-5 melanoma, 92.3%; in the test on UACC-62 melanoma, 78.4%. The values for the growth in the test on LOX IMVI melanoma and in the test with SK-MEL-28 melanoma were 85% and 94.3%, respectively.

Take `CCN1C(=O)N(CC)C2C1NC(=O)N2/N=C/C=C/c1ccccc1` (stereo not given): the growth in the test with DU-145 prostate was 68.1%; in the test on K-562 leukemia it was 17%; in the test on MALME-3M melanoma it was 50.6%; in the test on MDA-MB-231 breast it was 71.5%; in the test with RXF 393 renal, 32.3%; with SF-268 CNS, 59.7%. The growth in the test with SF-295 CNS was 34.9%; in the test on SF-539 CNS, 25%; in the test with UACC-257 melanoma it was 35.8%; in the test on M14 melanoma, 28.5%; in the test on HCT-15 colon, 26.9%; in the test on HT29 colon, 14.6%. In addition, the growth in the test on SNB-75 CNS was 30.8%; in the test with SNB-19 CNS, 47.3%; in the test with U251 CNS, 38.8%; in the test on PC-3 prostate it was 34.6%; in the test with SK-MEL-5 melanoma it was 18%; in the test on UACC-62 melanoma it was 20.6%. Moreover, the growth is 32.9% with LOX IMVI melanoma and 53.2% with SK-MEL-28 melanoma.

In the case of `CC(C)(C)[Si](C)(C)OC1[C@@H](O[Si](C)(C)C(C)(C)C)[C@@H](CNC(=O)NC(=O)NC(=O)CI)O[C@H]1n1cnc2c(NC(=O)Nc3ccccc3)ncnc21` (stereo not given in full), the growth with DU-145 prostate was 90.7%; in the test with K-562 leukemia, 52.3%; in the test with MALME-3M melanoma, -83.3% (active); in the test with MDA-MB-231 breast, -49.7% (active); in the test with RXF 393 renal, -5.13% (active); with SF-268 CNS, 26.4%. The growth was -56.8% (active) in the test with SF-295 CNS; -63.2% (active) with SF-539 CNS; 105% in the test on UACC-257 melanoma; 73.1% in the test on M14 melanoma; 83.1% in the test with HCT-15 colon; -39.8% (active) in the test with HT29 colon. In addition, the growth in the test with SNB-75 CNS is 68.1%; with SNB-19 CNS it was 103%; with U251 CNS, 32.5%; with PC-3 prostate, 14.7%; in the test with SK-MEL-5 melanoma, 102%; in the test with UACC-62 melanoma it was 75.4%. In addition, the growth is -80.7% (active) with LOX IMVI melanoma and 125% in the test on SK-MEL-28 melanoma.

Consider `CCC(=O)NC1=C(Cl)C(=O)C(NC(=O)CC)=C(Cl)C1=O`, for which the growth in the test with DU-145 prostate was 44.3%; with K-562 leukemia, -24.3% (active); in the test on MALME-3M melanoma, -63.4% (active); in the test on MDA-MB-231 breast, 91.6%; in the test with RXF 393 renal, 39.9%; in the test with SF-268 CNS, 118%. Besides, the growth is 137% with SF-295 CNS; 117% with SF-539 CNS; 107% with UACC-257 melanoma; 93.7% with M14 melanoma; 101% in the test with HCT-15 colon; 106% with HT29 colon. The growth is 107% with SNB-75 CNS; 115% with SNB-19 CNS; 92.8% with U251 CNS; 91.4% in the test with PC-3 prostate; 96.3% with SK-MEL-5 melanoma; 102% with UACC-62 melanoma. Further, the growth in the test on LOX IMVI melanoma is 66.6%; in the test with SK-MEL-28 melanoma, -1.93% (active).

Consider `COc1ccc2[nH]cc(C3(c4c[nH]c5ccc(OC)cc45)C(=O)Nc4ccc(F)cc43)c2c1`, for which the growth was 81.2% with DU-145 prostate; -16.5% (active) with K-562 leukemia; 80.1% in the test on MALME-3M melanoma; 101% with MDA-MB-231 breast; 78.8% in the test on RXF 393 renal; 53.9% with SF-268 CNS. Besides, the growth was 56.7% with SF-295 CNS; 78.5% in the test with SF-539 CNS; 94% in the test with UACC-257 melanoma; 86.7% in the test on M14 melanoma; 86.6% in the test on HCT-15 colon; 68% in the test on HT29 colon. The growth was 42.9% in the test with SNB-75 CNS; 97.2% in the test with SNB-19 CNS; 82.5% with U251 CNS; 9.66% (active) with PC-3 prostate; 84.1% in the test with SK-MEL-5 melanoma; 82.3% in the test with UACC-62 melanoma. Moreover, the growth with LOX IMVI melanoma is 58.5%; in the test with SK-MEL-28 melanoma, 96.4%.

Turning to `CC(C)(C)OC[C@@H]1N=C(c2ccc(Br)cc2)Nc2nc3ccccn3c2C1=O`, the growth with DU-145 prostate was 82.7%; with K-562 leukemia, 25.3%; with MALME-3M melanoma, 51.5%; in the test with MDA-MB-231 breast, 61.5%; in the test on RXF 393 renal, 61.6%; in the test on SF-268 CNS, 74.3%. The growth with SF-295 CNS is 30.9%; in the test on SF-539 CNS, 75.7%; in the test with UACC-257 melanoma, 62.3%; in the test on M14 melanoma it was 46.4%; in the test on HCT-15 colon, 44.1%; in the test on HT29 colon it was 21.8%. The growth with SNB-75 CNS was 77.4%; in the test on SNB-19 CNS, 76.5%; in the test with U251 CNS, 63.5%; with PC-3 prostate, 53.4%; with SK-MEL-5 melanoma it was 38.4%; with UACC-62 melanoma, 53.6%. Moreover, the growth was 58.7% with LOX IMVI melanoma and 68.6% with SK-MEL-28 melanoma.
